Whole data set: some 33,000 sequences, median “E-score (-0.5 to 0.5)” near -0.035, cut for the highest 2% near 0.35. The sample holds the highest values, similar sequences and a random draw of the others, so the mix is not that of the screen.
Target: T1, Pdr3 (UniProt P33200)
T1 sequence: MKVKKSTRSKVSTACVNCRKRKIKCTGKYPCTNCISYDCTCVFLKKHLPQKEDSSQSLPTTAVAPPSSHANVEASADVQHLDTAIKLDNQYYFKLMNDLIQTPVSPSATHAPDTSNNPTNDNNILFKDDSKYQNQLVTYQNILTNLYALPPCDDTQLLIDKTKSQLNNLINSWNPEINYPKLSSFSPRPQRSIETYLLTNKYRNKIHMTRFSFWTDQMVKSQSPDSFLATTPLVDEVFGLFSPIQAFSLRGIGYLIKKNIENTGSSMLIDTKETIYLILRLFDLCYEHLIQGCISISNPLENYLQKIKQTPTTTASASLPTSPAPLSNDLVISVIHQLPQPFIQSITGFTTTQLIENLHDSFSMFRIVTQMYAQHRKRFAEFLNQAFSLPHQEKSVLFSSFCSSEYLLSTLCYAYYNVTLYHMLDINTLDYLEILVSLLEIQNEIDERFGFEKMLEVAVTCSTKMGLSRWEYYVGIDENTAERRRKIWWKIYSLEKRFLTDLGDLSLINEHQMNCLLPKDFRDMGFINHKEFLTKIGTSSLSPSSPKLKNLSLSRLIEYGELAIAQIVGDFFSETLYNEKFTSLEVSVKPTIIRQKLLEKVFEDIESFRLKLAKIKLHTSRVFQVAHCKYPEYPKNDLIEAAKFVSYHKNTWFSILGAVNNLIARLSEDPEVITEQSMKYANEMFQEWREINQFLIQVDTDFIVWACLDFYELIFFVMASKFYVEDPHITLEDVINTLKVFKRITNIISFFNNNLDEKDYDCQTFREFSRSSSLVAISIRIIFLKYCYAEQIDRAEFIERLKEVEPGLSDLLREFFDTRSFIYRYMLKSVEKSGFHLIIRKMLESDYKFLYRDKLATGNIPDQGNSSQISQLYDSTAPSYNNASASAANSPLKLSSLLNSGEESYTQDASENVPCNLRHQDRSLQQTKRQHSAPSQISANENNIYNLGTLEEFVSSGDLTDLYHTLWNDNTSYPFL
Test: PBM E-score (8-mer binding enrichment) (E-score (-0.5 to 0.5)); higher = stronger / more preferred TF binding
Conditions: protein concentration: 200 nM; construct: GST-full length
Outline: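 Yeast transcription factors carrying a GST tag, as full-length proteins or DNA-binding domains, were produced by PURExpress in vitro transcription/translation. About 100-200 nM protein was applied to universal all-10-mer Agilent arrays, double-stranded by primer extension on fresh or once-stripped slides. Bound protein was detected with fluorescent anti-GST, and scans were normalised with masliner. The Universal PBM Analysis Suite gave each ungapped eight-base word, pooled with its reverse complement, an E-score, a modified Wilcoxon-Mann-Whitney statistic.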

Sequence | PBM E-score
ACGTCTTG | -0.178
GGGGAACC | -0.157
GCGGGTGA | 0.26
CGGAAACC | 0.425
GGATCGAA | 0.133
TGCATAAA | -0.00866
TCTCCGAA | 0.257
TCACGGAA | 0.464
CGGAAGGA | 0.396
CGCCTCAC | 0.152
GCAGACAA | 0.0426
CGGCAGCA | 0.109
AGCCGGCT | 0.315
AGCGGGGG | -0.158
AGCCGGCA | 0.339
TACGGATA | 0.224
ACGCGCGC | 0.238
ATCGGACG | 0.209
ATCCCGTA | 0.242
CAGTTCCA | -0.0348
AATTCCGG | 0.449
GCCGCCGA | 0.292
GGCGGAAC | 0.467
ACCGGAAC | 0.474
ATAACGGC | 0.135

Sequence | PBM E-score
ATGACGGA | 0.362
CTCGCGGC | 0.171
GCTCCGGA | 0.461
CGCTTCCC | 0.0936
CGGCTCGA | 0.174
GGCGGCCC | -0.00494
AGGGCCCG | 0.182
CATTCGGA | 0.356
CACTGGTC | -0.078
CAGTTTCC | 0.253
GCCGACGC | 0.178
AGGTTCCC | -0.0087
ATGATCTA | 0.0443
GGCGGGAA | 0.198
CGCGAAAA | 0.096
AGGCAGGA | -0.149
CGCAAGAG | 0.0334
ATGTCGTA | -0.238
CTCGGAGA | 0.312
CGCGAGCG | 0.106
TGCGGACA | 0.237
CCAAGAGG | -0.122
CTGAAGCA | -0.199
ACCGGGGA | 0.0294
GCGCACGA | 0.0416

Sequence | PBM E-score
CATCCGGC | 0.295
AGGAAACC | 0.00802
CGTTCCGC | 0.453
TGGATAAA | 0.103
AGGAACAG | -0.195
GTTACCCA | -0.159
CACGGAGG | 0.26
GTTGATCA | 0.0338
AGCCGGGA | 0.3
ACAGAGCT | -0.292
GCGCGCGC | 0.388
GTGGGAAA | -0.0227
ACTCAACC | -0.035
AGCCGGGC | 0.137
CGGTGCCA | -0.115
AGCCGTAT | 0.0899
AACCCGGA | 0.384
AATTCCGA | 0.423
GATCGGGC | 0.142
GCGTACGA | -0.0757
ATCAGCGC | 0.207
CGGATAAC | 0.333
ACGGCCTA | 0.131
ATCCGGGC | 0.386
AATTCCAA | -0.0365

Sequence | PBM E-score
TGCCGGAA | 0.454
AAGGAACT | 0.0764
CGCGGCTC | 0.344
AGTCCCGA | 0.147
CCGTCCCC | 0.166
AACTCGAC | 0.0587
TGGAACAA | -0.0164
CGTCGACC | 0.0668
AACTAGAC | -0.106
ACAGTAAA | -0.0539
AGGATCCC | 0.152
AAGGTCAC | -0.213
GCGGATCC | 0.409
ACCGGCGC | 0.228
CACGGAAA | 0.449
CCAGAAGG | -0.0321
ACGAGGCA | -0.211
CACGGATC | 0.395
CTATCAGC | -0.156
GGGATCAC | -0.0461
CCGGACGC | 0.33
GTGCGGAA | 0.366
AGGAAGCA | -0.16
CATGCCGC | 0.345
ATCGGGGG | 0.0408

Sequence | PBM E-score
AGACAGTC | -0.0923
ACGATCCG | 0.368
AAAAGCAC | -0.291
CGGGGAAA | 0.246
TACGGAAA | 0.402
ACTTCGGA | 0.318
CCGGGGAG | 0.332
GACGGGAA | 0.203
CTAGGAAG | -0.214
TCCCGGCA | 0.323
ATGGACAC | 0.0372
AGCGGGCC | 0.057
AAATTGCG | 0.0648
GGAACCGA | 0.406
CATCCCGG | 0.431
GCGGAACA | 0.474
GTGCGGGA | 0.252
ATTGGGCA | -0.131
AGCGGAGC | 0.216
GCTCGGAA | 0.413
AGCTGGAG | -0.163
ACCGCGGG | 0.472
GAATGGGC | 0.186
CGGGGATC | 0.28
CGCGCGGC | 0.373

Sequence | PBM E-score
CCGGGAGG | 0.334
CGGGATAA | 0.408
CATCCCCC | 0.0287
AGGGAAAT | -0.115
ATATCCGA | 0.346
AGGAACAC | 0.168
CCGCCGAA | 0.277
ACTGTAGC | -0.197
CCCCGGCG | 0.162
ACCTCGGA | 0.357
CCTTTTAG | -0.291
CCGCCGCC | 0.244
CCATTCCA | 0.0798
GAACGGAA | 0.469
TCTCGTCA | -0.0279
CCCGGCCC | 0.247
AGCGAAGG | -0.0572
CGTCGTAA | -0.0777
CAAACGGG | 0.184
TAATCGGA | 0.324
GCCTCACA | -0.114
GCAGGGAA | 0.0453
GCCGCATA | 0.237
GCTGTACC | -0.00444
CCCTAAGA | -0.243

Sequence | PBM E-score
ACACAGGG | 0.0204
CAGAAGGC | 0.0006
CGGAACAC | 0.483
CTCGGATC | 0.386
ACCACGGA | 0.377
AGTCTCGG | 0.101
CCTACTCG | 0.101
AATTCCTC | 0.0037
AGGGAACT | 0.0568
TCCCCCGA | 0.0813
AGGAATTA | -0.091
AACAGCAT | -0.0321
CCAGTGCC | -0.1
ACGCCTGA | -0.148
CTCCCGCA | 0.145
CCCGGCAC | 0.154
AGCTCCGA | 0.239
TCCGGCGA | 0.356
GACGCCTA | -0.228
TCAACGCA | -0.0152
GTCTCCAC | -0.208
ACGGGATC | 0.275

Source: the supplement of paper PMC3334620
